Assay [1] in a line: qHTS assay to identify small molecule agonists of the vitamin D receptor (VDR) signaling pathway - cell viability counter screen (AID 743224). Note: nearly all actives have a fitted effect of over 50% in size. An outline of the steps: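 Here cell health was gauged by luminescent ATP detection (CellTiter-Glo, 30 min RT) in VDR-bla cells that had been incubated with test compounds for 16 h at 37C and 5% CO2.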
In general terms: qHTS replaces the single test concentration by a dilution series.

The nature of assay [2]: qHTS assay to identify small molecule antagonists of the vitamin D receptor (VDR) signaling pathway - cell viability counter screen (AID 743225). Note: nearly all actives have a fitted effect of over 50% in size. In short, it runs like this: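 Read-out: CellTiter-Glo luminescence measured 30 min after reagent addition at room temperature. Cells were VDR-bla HEK 293T exposed 16 h at 37C, 5% CO2, to compound with 3 nM final calcitriol agonist.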

A short description of assay [3]: qHTS assay to identify small molecule agonists of the NFkB signaling pathway (AID 1159509; active = well fitted curve in the direction sought with a large enough effect in the signal ratio in the repeat runs, not every such curve was filed as active; the % refers to the signal ratio). In short, it runs like this:
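NFkB-bla ME-180 cells with a beta-lactamase reporter under an NF-kB response element were plated overnight, treated with compounds in DMSO for 5 hr at 37 C, then loaded with FRET substrate for 1.5 hr at room temperature.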

Assay [4] in a line: qHTS assay to identify small molecule agonists of the NFkB signaling pathway - cell viability counter screen (AID 1159515; calls by dose curve; note: nearly all actives have a fitted effect of over 55% in size). In short, it runs like this:
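5 hr compound treatment of NFkB-bla ME-180 cells (2,000/well, seeded overnight beforehand), followed by reporter substrate for 1.5 hr. CellTiter-Glo added afterward; luminescence after 30 min RT.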

Assay [5] in a line: qHTS assay to identify small molecule agonists of the endoplasmic reticulum stress response signaling pathway - cell viability counter screen (AID 1159517; calls by dose curve;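 note: HeLa cells carrying an ER stress response element beta-lactamase reporter; nearly all actives have a fitted effect of over 50% in size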). An outline of the steps:
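Counter-screen wells were identical to the reporter wells. Cells were plated at 1,500 per well and dosed for 5 hr, then read for luminescence 30 min after CellTiter-Glo addition.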

A short description of assay [6]: qHTS assay to identify small molecule antagonists of the retinoid-related orphan receptor gamma (ROR-gamma) signaling pathway - cell viability counter screen (AID 1159520). Note: nearly all actives have a fitted effect of over 50% in size. An outline of the steps:
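Tet-on ROR gamma CHO cells were given compounds for 2 hr, then doxycycline hyclate at 1 uM final, and incubated 16 hr at 37 C. Viability was measured as ATP content by CellTiter-Glo luminescence.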

Assay [7] concerns the target Nuclear receptor ROR-gamma (Homo sapiens) (UniProt P51449). Nature of the assay: qHTS assay to identify small molecule antagonists of the retinoid-related orphan receptor gamma (ROR-gamma) signaling pathway (AID 1159521; note: nearly all actives have a fitted effect of over 50% in size; note: potency is the fitted concentration of half-maximal effect). In short, it runs like this:
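CHO Tet-on RORγ, RORE-luc reporter. Cpd 2 h pre-incubation, then dox hyclate 1 uM final, 16 h, 37 C/5% CO2. ONE-Glo luminescence; decrease = antagonist.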

Assay [8] in a line: qHTS assay to identify small molecule agonists of the AP-1 signaling pathway - cell viability counter screen (AID 1159525; calls by dose curve; note: nearly all actives have a fitted effect of over 55% in size). In short, it runs like this:
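AP-1-bla ME-180 cells in Opti-MEM with 0.5% dialyzed FBS, compound exposure 5 h at 37 C in 15-point titration. Viability read in the same wells as ATP content by CellTiter-Glo luminescence, normalised to tetra-n-octylammonium bromide and DMSO controls.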

Assay [9] addresses Retinoic acid receptor RXR-alpha (Homo sapiens) (UniProt P19793). Put plainly: qHTS assay to identify small molecule agonists of the RXR signaling pathway (AID 1159527; calls by dose curve; note: nearly all actives have a fitted effect of over 35% in size). An outline of the steps: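 Read-out: beta-lactamase FRET ratio (405 nm excitation, 460 and 530 nm emission) after 2 hr substrate loading at room temperature. Cells were RXR-alpha-UAS-bla HEK 293T treated with compounds for 16 hr in 2% charcoal-stripped FBS medium.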

Assay [10] can be described thus: qHTS assay to identify small molecule agonists of the RXR signaling pathway - cell viability counter screen (AID 1159529). Note: nearly all actives have a fitted effect of over 50% in size. In short, it runs like this: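 HEK 293T RXRa-bla cells, 2% CS-FBS; 5 h settle; cpd 16 h 37 C, 5% CO2; CellTiter-Glo 30 min RT, luminescence. Tetraoctyl ammonium bromide as positive control.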
Assay [11] can be described thus: qHTS assay to identify small molecule antagonists of the retinoid acid receptor (RAR) signaling pathway - cell viability counter screen (AID 1159551). Note: nearly all actives have a fitted effect of over 35% in size. An outline of the steps: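 Seed C3RL4 cells; next day add compound, then retinol to 1 uM final; incubate 6 h at 37 C; add CellTiter-Glo; read luminescence after 30 min at RT.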
Assay [12] in a line: qHTS assay to identify small molecule agonists of the AP-1 signaling pathway (AID 1159526; calls by dose curve).
Assay [13] is described as follows: qHTS assay to identify small molecule antagonists of the retinoic acid receptor (RAR) signaling pathway (AID 1159552; note: nearly all actives have a fitted effect of over 50% in size). An outline of the steps: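 Cells of the C3RL4 line were seeded, incubated overnight, then dosed with compounds in DMSO followed immediately by retinol (1 uM final). Six hours later luciferase detection reagent went in; signal was measured after 30 min at RT.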

Assay [14] can be described thus: qHTS assay to identify small molecule agonists of the retinoic acid receptor (RAR) signaling pathway (AID 1159553). The conditions noted are these: C3RL4 RARE luciferase reporter, agonist, 6 h; activation: at 73.3 µM (top of the series). In short, it runs like this:
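Activation of retinol signaling was monitored via a RARE luciferase reporter in C3RL4 cells. After 6 hr compound treatment at 37 C, detection reagent was added for 30 min at room temperature before luminescence reading.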

Assay [15] is described as follows: qHTS assay to identify small molecule antagonists of the estrogen related receptor (ERR) signaling pathway (AID 1224819). An outline of the steps: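 qHTS in ERR cells, 2,000/well, 1536 format. Cpd (DMSO) added after 6 h settle, 18 h 37 C. One-Glo luminescence, 30 min RT.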
Assay [16] can be described thus: qHTS assay to identify small molecule agonists of the estrogen related receptor (ERR) signaling pathway (AID 1224820). In short, it runs like this: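 ERR reporter cells (NTP line) plated 2,000/well, incubated 6 h at 37 C/5% CO2, then pinned with compounds in DMSO and held 18 h at 37 C. One-Glo added; luminescence read after 30 min at room temperature.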
Assay [17] relates to estrogen-related receptor alpha (ERRalpha) with PGC-1alpha coactivator, human. Nature of the assay: qHTS assay to identify small molecule antagonists of the estrogen related receptor signaling pathway with the pleiotropic PPARgamma coactivator (PGC) (AID 1224821; calls by dose curve). An outline of the steps:
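Cells engineered for PGC/ERR signalling (line from NTP) were plated 6 h at 37 C/5% CO2, then exposed to DMSO-dissolved compound for 18 h at 37 C. Luciferase activity was read by One-Glo luminescence after 30 min at room temperature.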

A short description of assay [18]: qHTS assay to identify small molecule antagonists of the estrogen related receptor signaling pathway with the pleiotropic PPARgamma coactivator (PGC) cell viability counter screen (AID 1224822;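 note: viability read after 17.5 h compound exposure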). An outline of the steps:
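Compounds in DMSO, with positive and negative controls, were applied to PGC/ERR cells (2,000/well) and left 17.5 h at 37 C before CellTiter-Fluor detection.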

Assay [19] can be described thus: qHTS assay to identify small molecule agonists of the estrogen related receptor signaling pathway with the pleiotropic PPARgamma coactivator (PGC) (AID 1224823). An outline of the steps:
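PGC/ERR reporter cells were seeded, rested 6 h at 37 C/5% CO2, then exposed to compounds in DMSO by pin transfer for 18 h at 37 C. Luciferase activity was read as luminescence after One-Glo reagent and 30 min at room temperature.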

Results filed as inconclusive are left out. A number with no mark means an inactive call. Calls of active or inactive are those of the source. Unless noted, calls come from the whole dose curve; as a rule, active = well fitted curve in the direction sought with a large enough effect in the repeat runs; inconclusive = weak or mixed curves; inactive = no such curve, though single readings can be large; an effect the other way counts as inactive or inconclusive.

Sequence of Retinoic acid receptor RXR-alpha (Homo sapiens) (P19793 whole entry, looked up): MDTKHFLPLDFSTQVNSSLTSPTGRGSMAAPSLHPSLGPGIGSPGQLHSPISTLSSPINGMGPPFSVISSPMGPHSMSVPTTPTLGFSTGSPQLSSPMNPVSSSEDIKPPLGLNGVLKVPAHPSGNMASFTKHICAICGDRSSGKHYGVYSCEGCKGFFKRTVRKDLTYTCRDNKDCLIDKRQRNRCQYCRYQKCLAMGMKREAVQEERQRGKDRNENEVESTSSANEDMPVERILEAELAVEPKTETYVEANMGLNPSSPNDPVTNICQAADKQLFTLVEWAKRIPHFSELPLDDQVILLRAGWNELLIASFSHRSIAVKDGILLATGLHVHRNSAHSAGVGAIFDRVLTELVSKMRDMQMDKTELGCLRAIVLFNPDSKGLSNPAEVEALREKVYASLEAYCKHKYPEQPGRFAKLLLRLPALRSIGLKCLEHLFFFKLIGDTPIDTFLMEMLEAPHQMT

In the case of `CCOc1ccccc1O[C@H](c1ccccc1)[C@H]1CNCCO1`, the Potency result in [1], in assay [2], in assay [3], in [4], in [5] and in [6] was “inactive” each time. The Potency entry in [7], in [8], in assay [9], in assay [10] and in assay [11] was “inactive” in each case.

`COC(=O)C1=C(C)NC(C)=C(C(=O)O[C@@H]2CCCN(Cc3ccccc3)C2)[C@@H]1c1cccc([N+](=O)[O-])c1`: the Potency result in assay [1], in assay [2], in [3], in assay [4], in assay [5] and in [6] was “inactive” in each case. Also, the Potency entry in assay [8], in assay [12], in [10] and in [11] was “inactive” in each case.

Turning to `CCOc1ccc(Cc2nccc3cc(OCC)c(OCC)cc23)cc1OCC`, the Potency result in assay [1], in [2], in assay [3], in assay [4], in [5] and in assay [8] was “inactive” in each case. The Potency result in assay [12], in assay [10], in [11], in [13] and in [14] was “inactive” throughout. Besides, the Potency in [7] is 7.5 µM (active).

Turning to `CCCCN(CCCC)C(C(N)=O)c1ccc(OC)cc1` (stereo not given), the Potency entry in [1], in assay [2], in assay [3], in [4], in assay [5] and in assay [6] was “inactive” throughout. Further, the Potency entry in [8], in assay [12], in [9], in assay [10] and in assay [11] was “inactive” each time.

`CCC(C)COC(=O)CC(C)C` (stereo not given): the Potency result in [1], in [3], in assay [4], in assay [5], in assay [6] and in [12] was “inactive” throughout. Besides, the Potency result in assay [11], in assay [13] and in [14] was “inactive” throughout.

Consider `O=Cc1c2ccccc2c(Cl)c2ccccc12`, for which the Potency entry in assay [1], in [2], in assay [3], in [4], in assay [5] and in assay [6] was “inactive” each time. In addition, the Potency result in [8], in [11], in assay [13] and in assay [14] was “inactive” throughout.

On to `C[C@@H](O)[C@H]1C(=O)N2C(C(=O)O)=C([C@H]3CCCO3)S[C@H]12`, for which the Potency result in [3], in assay [4], in [5], in assay [6], in assay [7] and in assay [8] was “inactive” each time. The Potency entry in assay [9], in assay [10], in assay [11], in assay [13] and in assay [14] was “inactive” throughout.

`Nc1cccc2c1CN(C1CCC(=O)NC1=O)C2=O` (stereo not given): the Potency result in assay [1], in assay [2], in assay [3], in assay [4], in assay [5] and in assay [6] was “inactive” throughout. The Potency result in assay [7], in [12], in [9], in assay [10], in assay [11] and in [13] was “inactive” throughout. Also, the Potency entry in assay [14] is “inactive”.

On to `O=C(O)CCc1nc(-c2ccccc2)c(-c2ccccc2)o1`, for which the Potency result in assay [1], in assay [2], in assay [3], in assay [4], in [6] and in assay [7] was “inactive” throughout. Besides, the Potency entry in assay [8], in [12], in assay [10], in [11] and in [14] was “inactive” throughout. In addition, the result in [15], in assay [16], in assay [17], in assay [18] and in assay [19] was inactive.

Consider `C=C1c2cccc(O)c2C(O)=C2C(=O)[C@]3(O)C(O)=C(C(N)=O)C(=O)[C@@H](N(C)C)[C@@H]3[C@@H](O)[C@H]12`, for which the Potency entry in assay [1], in assay [2], in assay [3], in assay [4], in assay [5] and in assay [8] was “inactive” each time. Moreover, the Potency result in assay [12], in [9], in assay [10], in [11], in assay [13] and in assay [14] was “inactive” throughout.

Source of the values: PubChem BioAssay (Tox21).
